Inhibition data for two compounds are collected here from ChEMBL document CHEMBL1961873, “Compounds: GSK PKIS; Assays: Nanosyn kinase panel” (2012).

For assay [1], the target named is Protein kinase C gamma type (Homo sapiens) (UniProt P05129). The conditions noted are these: at 1 µM.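 Note: each value is an averaged percent inhibition of the enzyme.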
In assay [2] the target is T1, Protein kinase C iota type (Homo sapiens) (UniProt P41743).
T1 sequence (whole entry): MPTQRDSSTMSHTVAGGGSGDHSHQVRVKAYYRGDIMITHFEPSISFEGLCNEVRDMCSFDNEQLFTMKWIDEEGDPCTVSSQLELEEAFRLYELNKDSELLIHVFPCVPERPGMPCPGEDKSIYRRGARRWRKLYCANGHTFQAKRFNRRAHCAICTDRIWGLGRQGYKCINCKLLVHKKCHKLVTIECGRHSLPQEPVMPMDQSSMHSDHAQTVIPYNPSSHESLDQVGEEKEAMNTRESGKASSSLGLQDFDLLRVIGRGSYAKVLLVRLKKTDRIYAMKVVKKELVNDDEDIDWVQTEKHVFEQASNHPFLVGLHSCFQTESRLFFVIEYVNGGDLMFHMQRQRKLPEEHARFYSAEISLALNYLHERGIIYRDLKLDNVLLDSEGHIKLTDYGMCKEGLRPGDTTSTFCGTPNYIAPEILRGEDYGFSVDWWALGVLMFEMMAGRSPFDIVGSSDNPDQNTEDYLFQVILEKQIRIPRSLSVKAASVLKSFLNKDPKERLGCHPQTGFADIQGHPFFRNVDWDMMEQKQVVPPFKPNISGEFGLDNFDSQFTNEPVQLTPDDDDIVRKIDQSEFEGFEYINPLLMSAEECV
The conditions noted are these: at 0.1 µM.

Assay [3] concerns the target T1, Protein kinase C iota type (Homo sapiens). The conditions noted are these: at 1 µM.
The target of assay [4] is Protein kinase C theta type (Homo sapiens) (UniProt Q04759). The conditions noted are these: at 0.1 µM.
Assay [5] shares this target. The conditions noted are these: at 1 µM.
Assay [6] addresses Protein kinase C beta type (Homo sapiens) (UniProt P05771). The conditions noted are these: at 0.1 µM.
Assay [7] shares this target. The conditions noted are these: at 1 µM.
Assay [8] concerns the target T2, Serine/threonine-protein kinase D1 (Homo sapiens) (UniProt Q15139).
T2 sequence (whole entry): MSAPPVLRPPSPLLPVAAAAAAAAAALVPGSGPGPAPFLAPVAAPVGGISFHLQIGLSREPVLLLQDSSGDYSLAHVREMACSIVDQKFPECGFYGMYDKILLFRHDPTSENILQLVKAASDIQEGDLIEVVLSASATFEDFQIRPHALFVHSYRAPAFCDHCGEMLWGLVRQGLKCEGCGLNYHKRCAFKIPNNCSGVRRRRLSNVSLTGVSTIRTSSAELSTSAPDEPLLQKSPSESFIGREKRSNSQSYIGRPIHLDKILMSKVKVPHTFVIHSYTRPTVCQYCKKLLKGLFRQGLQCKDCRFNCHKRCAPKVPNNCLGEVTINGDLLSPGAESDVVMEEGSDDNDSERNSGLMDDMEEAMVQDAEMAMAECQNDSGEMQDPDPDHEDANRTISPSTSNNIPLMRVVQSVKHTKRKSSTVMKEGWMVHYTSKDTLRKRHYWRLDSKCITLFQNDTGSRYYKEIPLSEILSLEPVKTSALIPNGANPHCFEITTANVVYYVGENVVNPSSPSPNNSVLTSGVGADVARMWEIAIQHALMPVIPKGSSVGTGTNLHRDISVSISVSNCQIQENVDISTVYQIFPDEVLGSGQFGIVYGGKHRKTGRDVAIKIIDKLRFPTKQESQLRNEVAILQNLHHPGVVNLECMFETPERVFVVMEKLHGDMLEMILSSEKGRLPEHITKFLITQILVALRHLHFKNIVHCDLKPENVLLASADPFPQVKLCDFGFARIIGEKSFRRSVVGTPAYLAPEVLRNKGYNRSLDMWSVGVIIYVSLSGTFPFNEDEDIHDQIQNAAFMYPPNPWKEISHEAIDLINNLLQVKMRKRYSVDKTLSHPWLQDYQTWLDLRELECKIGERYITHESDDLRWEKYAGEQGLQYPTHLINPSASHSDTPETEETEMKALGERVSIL
The conditions noted are these: at 0.1 µM.

Assay [9] has as its target T2, Serine/threonine-protein kinase D1 (Homo sapiens). The conditions noted are these: at 1 µM.
The target in assay [10] is T3, Serine/threonine-protein kinase D2 (Homo sapiens) (UniProt Q9BZL6).
T3 sequence (whole entry): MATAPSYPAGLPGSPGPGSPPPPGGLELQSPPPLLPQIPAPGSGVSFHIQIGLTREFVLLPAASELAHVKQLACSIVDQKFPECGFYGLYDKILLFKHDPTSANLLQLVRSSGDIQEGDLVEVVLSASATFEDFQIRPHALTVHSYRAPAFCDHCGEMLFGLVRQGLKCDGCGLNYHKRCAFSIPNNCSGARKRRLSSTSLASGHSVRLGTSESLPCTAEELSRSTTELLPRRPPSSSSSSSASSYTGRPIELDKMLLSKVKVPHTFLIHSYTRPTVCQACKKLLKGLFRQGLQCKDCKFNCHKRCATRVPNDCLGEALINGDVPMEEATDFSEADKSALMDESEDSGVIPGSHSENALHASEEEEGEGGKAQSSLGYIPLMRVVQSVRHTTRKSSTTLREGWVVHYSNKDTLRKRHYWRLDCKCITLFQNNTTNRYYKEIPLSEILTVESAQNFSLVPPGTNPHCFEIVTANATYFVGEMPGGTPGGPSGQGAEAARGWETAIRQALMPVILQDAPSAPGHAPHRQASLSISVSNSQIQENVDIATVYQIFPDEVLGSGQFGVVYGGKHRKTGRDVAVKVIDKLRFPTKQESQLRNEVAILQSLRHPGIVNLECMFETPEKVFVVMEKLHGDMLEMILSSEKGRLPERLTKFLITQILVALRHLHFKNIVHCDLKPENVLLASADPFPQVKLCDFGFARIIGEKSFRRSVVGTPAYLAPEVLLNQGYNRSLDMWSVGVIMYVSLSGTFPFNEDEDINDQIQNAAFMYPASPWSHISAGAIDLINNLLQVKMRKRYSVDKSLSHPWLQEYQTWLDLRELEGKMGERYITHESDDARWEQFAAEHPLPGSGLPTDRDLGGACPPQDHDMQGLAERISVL
The conditions noted are these: at 0.1 µM.

For assay [11], the target named is T3, Serine/threonine-protein kinase D2 (Homo sapiens). The conditions noted are these: at 1 µM.
In assay [12] the target is T4, Serine/threonine-protein kinase D3 (Homo sapiens) (UniProt O94806).
T4 sequence (whole entry): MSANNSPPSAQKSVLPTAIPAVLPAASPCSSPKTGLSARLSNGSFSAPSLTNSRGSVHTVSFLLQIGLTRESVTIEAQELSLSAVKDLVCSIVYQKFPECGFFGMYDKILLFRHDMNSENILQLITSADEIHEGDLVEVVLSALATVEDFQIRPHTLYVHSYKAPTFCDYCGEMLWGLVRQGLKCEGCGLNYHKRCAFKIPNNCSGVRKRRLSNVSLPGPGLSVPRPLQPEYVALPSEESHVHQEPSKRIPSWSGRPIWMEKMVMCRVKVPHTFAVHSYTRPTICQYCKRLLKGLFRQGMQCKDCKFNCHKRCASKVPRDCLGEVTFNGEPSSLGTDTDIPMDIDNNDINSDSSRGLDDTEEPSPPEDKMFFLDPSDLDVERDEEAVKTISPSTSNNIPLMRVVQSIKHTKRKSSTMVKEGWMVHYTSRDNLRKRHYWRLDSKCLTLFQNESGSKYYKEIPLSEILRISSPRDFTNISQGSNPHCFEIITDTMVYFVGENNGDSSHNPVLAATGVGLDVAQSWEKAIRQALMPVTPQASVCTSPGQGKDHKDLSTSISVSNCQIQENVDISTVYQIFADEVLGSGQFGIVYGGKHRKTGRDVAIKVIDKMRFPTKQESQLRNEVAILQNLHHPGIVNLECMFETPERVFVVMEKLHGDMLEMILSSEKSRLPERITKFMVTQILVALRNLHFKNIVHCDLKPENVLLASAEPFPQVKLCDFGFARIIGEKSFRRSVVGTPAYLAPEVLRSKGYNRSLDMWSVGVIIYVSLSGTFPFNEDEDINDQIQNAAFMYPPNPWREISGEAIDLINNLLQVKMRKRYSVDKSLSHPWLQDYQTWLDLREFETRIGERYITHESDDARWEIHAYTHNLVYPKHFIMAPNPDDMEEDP
The conditions noted are these: at 0.1 µM.

Assay [13] addresses T4, Serine/threonine-protein kinase D3 (Homo sapiens). The conditions noted are these: at 1 µM.
The target of assay [14] is T5, cGMP-dependent protein kinase 1 (Homo sapiens) (UniProt Q13976).
T5 sequence (whole entry): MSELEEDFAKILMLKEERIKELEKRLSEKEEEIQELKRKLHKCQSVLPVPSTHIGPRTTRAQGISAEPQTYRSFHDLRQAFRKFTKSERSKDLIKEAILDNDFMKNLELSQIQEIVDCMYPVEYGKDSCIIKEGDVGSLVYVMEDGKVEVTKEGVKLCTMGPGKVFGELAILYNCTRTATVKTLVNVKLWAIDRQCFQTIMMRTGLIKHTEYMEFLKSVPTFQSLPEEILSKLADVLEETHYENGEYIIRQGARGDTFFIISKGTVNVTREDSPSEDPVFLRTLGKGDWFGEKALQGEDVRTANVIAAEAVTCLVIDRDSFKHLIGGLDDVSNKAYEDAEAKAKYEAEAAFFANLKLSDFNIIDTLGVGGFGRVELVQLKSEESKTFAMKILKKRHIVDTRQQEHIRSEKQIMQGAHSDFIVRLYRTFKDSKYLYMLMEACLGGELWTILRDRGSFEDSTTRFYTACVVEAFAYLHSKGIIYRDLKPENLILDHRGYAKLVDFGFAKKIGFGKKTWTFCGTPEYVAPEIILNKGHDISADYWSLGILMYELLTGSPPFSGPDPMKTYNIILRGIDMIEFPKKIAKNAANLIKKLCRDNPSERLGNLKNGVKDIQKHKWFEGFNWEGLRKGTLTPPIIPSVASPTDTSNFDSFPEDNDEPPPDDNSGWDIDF
The conditions noted are these: at 0.1 µM.

Assay [15] deals with T5, cGMP-dependent protein kinase 1 (Homo sapiens). The conditions noted are these: at 1 µM.
Assay [16] has as its target T6, cGMP-dependent protein kinase 2 (Homo sapiens) (UniProt Q13237).
T6 sequence (whole entry): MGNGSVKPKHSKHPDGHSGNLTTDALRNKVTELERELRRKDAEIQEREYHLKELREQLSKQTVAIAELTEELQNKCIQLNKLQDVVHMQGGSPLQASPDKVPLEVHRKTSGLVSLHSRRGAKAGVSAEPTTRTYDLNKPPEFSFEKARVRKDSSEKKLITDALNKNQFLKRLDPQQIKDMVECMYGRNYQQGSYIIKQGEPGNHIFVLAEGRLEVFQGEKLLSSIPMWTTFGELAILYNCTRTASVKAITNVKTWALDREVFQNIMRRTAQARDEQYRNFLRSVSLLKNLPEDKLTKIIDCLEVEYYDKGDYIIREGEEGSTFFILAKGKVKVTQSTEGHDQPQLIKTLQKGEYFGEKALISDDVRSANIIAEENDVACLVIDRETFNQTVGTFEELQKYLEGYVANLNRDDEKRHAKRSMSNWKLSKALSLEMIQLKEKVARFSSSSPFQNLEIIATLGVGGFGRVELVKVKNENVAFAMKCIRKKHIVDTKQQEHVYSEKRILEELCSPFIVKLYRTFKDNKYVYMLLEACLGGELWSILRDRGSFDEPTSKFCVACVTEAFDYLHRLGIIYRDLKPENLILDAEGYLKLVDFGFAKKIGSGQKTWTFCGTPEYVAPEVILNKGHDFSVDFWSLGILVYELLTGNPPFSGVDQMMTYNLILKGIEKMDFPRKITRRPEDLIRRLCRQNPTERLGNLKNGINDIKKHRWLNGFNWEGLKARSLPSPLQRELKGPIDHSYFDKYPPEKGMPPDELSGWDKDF
The conditions noted are these: at 0.1 µM.

For assay [17], the target named is T6, cGMP-dependent protein kinase 2 (Homo sapiens). The conditions noted are these: at 1 µM.
Assay [18] has as its target T7, cAMP-dependent protein kinase catalytic subunit PRKX (Homo sapiens) (UniProt P51817).
T7 sequence (whole entry): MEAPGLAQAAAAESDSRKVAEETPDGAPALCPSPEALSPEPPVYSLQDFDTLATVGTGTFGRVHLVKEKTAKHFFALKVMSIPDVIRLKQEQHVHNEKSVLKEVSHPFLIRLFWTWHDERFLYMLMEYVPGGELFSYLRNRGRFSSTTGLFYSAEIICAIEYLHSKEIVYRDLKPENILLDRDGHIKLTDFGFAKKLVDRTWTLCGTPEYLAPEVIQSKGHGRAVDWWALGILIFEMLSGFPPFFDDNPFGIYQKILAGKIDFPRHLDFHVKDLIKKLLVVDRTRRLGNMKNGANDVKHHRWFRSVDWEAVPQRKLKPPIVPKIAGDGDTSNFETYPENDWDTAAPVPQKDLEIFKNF
The conditions noted are these: at 0.1 µM.

Assay [19] addresses T7, cAMP-dependent protein kinase catalytic subunit PRKX (Homo sapiens). The conditions noted are these: at 1 µM.
Assay [20] concerns the target Rho-associated protein kinase 1 (Homo sapiens) (UniProt Q13464). The conditions noted are these: at 0.1 µM.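 Note: values are mean percent inhibition of ROCK1.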

Molecules are shown by their SMILES.

Sequence of Protein kinase C beta type (Homo sapiens) (P05771 2-671 limits assumed): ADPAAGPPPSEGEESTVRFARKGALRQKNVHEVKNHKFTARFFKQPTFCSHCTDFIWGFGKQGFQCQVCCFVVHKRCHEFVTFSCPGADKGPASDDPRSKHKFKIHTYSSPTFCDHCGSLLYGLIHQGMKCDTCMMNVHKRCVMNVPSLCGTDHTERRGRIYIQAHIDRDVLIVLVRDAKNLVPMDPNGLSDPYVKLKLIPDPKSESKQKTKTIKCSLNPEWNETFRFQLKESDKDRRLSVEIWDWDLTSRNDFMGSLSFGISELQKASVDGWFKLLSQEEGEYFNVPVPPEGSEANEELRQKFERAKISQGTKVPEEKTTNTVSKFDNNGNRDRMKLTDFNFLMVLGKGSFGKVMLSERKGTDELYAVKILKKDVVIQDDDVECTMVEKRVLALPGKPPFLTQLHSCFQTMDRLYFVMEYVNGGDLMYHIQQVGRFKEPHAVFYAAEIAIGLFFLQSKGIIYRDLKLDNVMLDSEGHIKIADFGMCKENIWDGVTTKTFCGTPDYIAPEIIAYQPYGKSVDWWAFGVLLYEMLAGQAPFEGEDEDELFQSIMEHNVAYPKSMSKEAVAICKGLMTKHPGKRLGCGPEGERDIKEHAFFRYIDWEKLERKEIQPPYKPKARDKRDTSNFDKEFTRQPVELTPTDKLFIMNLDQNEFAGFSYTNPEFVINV
Sequence of Protein kinase C theta type (Homo sapiens) (Q04759 whole entry, looked up): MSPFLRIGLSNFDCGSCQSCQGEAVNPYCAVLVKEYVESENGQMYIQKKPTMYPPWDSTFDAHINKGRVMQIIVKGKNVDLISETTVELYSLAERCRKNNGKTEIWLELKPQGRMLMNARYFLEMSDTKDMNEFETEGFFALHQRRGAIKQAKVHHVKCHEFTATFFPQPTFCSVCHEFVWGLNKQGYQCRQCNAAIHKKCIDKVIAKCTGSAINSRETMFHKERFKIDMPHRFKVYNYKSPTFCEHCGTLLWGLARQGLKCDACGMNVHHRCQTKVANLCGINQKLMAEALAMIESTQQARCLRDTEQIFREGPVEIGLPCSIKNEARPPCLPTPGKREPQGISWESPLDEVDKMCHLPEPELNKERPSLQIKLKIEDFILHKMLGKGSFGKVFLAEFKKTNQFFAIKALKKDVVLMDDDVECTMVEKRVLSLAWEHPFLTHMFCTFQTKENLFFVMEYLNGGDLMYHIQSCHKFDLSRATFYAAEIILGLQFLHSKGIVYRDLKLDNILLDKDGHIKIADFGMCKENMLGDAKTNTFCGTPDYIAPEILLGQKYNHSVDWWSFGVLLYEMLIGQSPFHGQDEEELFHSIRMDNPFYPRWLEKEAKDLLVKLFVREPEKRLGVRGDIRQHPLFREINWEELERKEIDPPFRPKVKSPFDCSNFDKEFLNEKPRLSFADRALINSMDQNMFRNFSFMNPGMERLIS
Sequence of Rho-associated protein kinase 1 (Homo sapiens) (Q13464 2-1354 limits assumed): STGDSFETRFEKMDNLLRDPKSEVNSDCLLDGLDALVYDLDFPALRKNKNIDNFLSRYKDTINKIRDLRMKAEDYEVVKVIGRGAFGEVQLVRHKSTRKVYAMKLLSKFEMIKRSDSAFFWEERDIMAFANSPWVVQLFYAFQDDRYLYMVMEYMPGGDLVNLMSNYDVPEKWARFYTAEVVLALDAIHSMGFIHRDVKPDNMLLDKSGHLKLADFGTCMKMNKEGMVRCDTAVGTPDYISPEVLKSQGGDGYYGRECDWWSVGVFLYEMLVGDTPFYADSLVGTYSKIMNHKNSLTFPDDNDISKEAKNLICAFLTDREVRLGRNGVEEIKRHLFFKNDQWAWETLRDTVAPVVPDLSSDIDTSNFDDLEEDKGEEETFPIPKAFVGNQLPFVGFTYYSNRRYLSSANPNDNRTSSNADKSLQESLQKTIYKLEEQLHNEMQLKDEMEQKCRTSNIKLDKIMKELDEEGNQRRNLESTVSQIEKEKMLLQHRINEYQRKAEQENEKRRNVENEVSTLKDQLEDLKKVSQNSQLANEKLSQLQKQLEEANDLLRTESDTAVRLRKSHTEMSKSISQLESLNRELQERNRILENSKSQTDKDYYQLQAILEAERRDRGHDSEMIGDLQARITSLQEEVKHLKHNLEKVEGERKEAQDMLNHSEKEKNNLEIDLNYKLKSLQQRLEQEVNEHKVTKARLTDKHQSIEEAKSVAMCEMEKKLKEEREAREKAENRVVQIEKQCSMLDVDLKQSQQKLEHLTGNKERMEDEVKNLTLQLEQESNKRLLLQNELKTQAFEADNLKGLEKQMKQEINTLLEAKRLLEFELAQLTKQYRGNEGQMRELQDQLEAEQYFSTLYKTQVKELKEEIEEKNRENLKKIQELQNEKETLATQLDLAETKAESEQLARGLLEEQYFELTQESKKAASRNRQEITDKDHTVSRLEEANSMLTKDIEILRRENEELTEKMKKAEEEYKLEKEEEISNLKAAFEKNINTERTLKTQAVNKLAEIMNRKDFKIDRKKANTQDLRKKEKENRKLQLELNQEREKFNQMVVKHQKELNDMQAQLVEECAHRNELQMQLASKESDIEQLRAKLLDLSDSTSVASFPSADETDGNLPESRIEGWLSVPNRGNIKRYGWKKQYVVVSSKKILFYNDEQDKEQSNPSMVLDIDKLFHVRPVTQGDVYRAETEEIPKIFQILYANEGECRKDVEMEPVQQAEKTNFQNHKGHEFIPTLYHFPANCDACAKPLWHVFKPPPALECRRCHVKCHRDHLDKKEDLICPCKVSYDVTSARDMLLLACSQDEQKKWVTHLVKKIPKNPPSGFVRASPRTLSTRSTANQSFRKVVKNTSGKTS

As for `c1ccc(-c2n[nH]cc2-c2ccnc(-c3ccc(OCCN4CCOCC4)cc3)c2)nc1`, the inhibition – broadly, the relative decrease from the control value, in per cent – in [1] is 4%; in [2], 3.68%; in [3], 4.56%; in assay [4], 0.5%; in assay [5] it was -0.12%; in assay [6], 3.96%. For the same compound, the inhibition in [7] came out at 3.92%; in assay [8] it was 10.3%; in assay [9], 66.3%; in [10], 16.2%; in [11], 80.7%; in assay [12] it was 5.97%. The inhibition in [13] was found to be 57.5%; in [14], 3.53%; in [15] it was 4.78%; in assay [16], 4.17%; in assay [17] it was 3.32%; in assay [18], 4.09%. Besides, the inhibition came out at 2.55% in assay [19] and 1.08% in [20].

For `C/C(Nc1ccc(S(N)(=O)=O)cc1)=C1/C(=O)Nc2ccccc21`, the inhibition in assay [1] was 2.57%; in assay [2], -0.37%; in [3] it was 0.02%; in assay [4], -0.23%; in [5] it was 3.24%; in assay [6] it was -0.77%. Further, the inhibition in [7] is 1.28%; in assay [8], 0.51%; in assay [9] it was 15.9%; in assay [10], 0.69%; in assay [11], 11.3%; in [12] it was -0.08%. For the same compound, the inhibition came out at 9.13% in assay [13]; 0.96% in assay [14]; 3.66% in assay [15]; 0.21% in assay [16]; 8.25% in [17]; 1.97% in [18]. For the same compound, the results for the inhibition in [19] and in [20] were 4.84% and 2.38%, respectively.
